D2 ag-1: activates the human D2 dopamine receptor. DiscoveRx PathHunter D2 beta-arrestin, luminescence, 90 min; 100% = 57 uM dopamine signal. 360,000 compounds, 0.084% hits. activation, % (no concentration beside the values). P14416; in the data active = activation above about 40%; inconclusive = between about 15% and that limit
Target sequence (P14416 whole entry, looked up): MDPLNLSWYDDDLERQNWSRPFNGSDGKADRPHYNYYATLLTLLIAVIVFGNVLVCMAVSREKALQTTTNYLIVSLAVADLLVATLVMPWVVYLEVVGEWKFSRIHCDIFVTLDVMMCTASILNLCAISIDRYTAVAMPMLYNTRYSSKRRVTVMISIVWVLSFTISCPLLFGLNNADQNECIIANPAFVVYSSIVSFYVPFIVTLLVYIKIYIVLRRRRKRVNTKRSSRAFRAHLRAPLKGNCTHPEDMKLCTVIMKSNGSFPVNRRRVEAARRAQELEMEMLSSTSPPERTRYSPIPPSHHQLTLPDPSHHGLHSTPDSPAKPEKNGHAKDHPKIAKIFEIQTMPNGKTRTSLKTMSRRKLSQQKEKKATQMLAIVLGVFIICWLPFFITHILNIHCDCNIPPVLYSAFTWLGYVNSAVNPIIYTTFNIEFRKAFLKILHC
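DiscoveRx PathHunter D2 beta-arrestin cells (2,100/well) attached overnight, then compound-stimulated 90 min at 37 C in HBSS/10 mM HEPES/0.1% Tween-20 buffer; beta-galactosidase complementation read by luminescence after 1 h at ambient temperature. Dopamine 57 uM final (EC100) as control.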
D2 PAM-1: positively modulates the human D2 dopamine receptor allosterically; HEK293 T-REx D2, calcium flux, EC20 dopamine potentiation; potentiation, % at 10 µM; 340,000 compounds, 0.34% hits; AID 485347;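 active = potentiation over 3 SD above the plate norm, cut at about 30% in these data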
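Calcium flux readout, no-wash dye, 1 read/s. Inducible HEK293 Trex D2 line, overnight 30 C. Compound alone 180 s (agonist flags), then EC20 dopamine, another 180 s to score potentiation.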
D2 ag-2: activates the human D2 dopamine receptor; activation, % at 2 µM; 340,000 compounds, 0.53% hits; HEK293 T-REx D2 cells, calcium flux agonist mode;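 active = activation over 3 SD above normal in the single-dose calcium agonist read, cut at about 30% in these data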
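Agonism scored from kinetic calcium signal (1 read/sec, 180 s) following compound pin transfer, after a 10 s baseline. Cells: HEK293 Trex line expressing inducible D2 receptor coupled to calcium, dye-loaded after overnight culture at 30 C.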
D2 PAM-2: positive allosteric modulators of human D2 dopamine receptor | DiscoveRx D2 beta-arrestin cells, luminescence, 90 min; 100% = 57 uM dopamine signal | potentiation, % (test concentration not listed) | 360,000 compounds, 0.23% hits; in the data active = potentiation above about 50%; inconclusive = mostly about 30% to 49%
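PathHunter D2 cells, attached overnight at 37 deg C, received compound in DMSO plus dopamine at EC20 (50 nM final) for 90 min at 37 deg C. Beta-arrestin recruitment was read as luminescence after 1 h with detection reagent at ambient temperature.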
D2 antagonist: D2 dopamine receptor (human) antagonism | P14416 | HEK293 TREx D2 cells, calcium flux, dopamine EC80 | inhibition, % at 10 µM | 340,000 compounds, 2% hits | AID 485344; in the data active = inhibition above about 30%; inactive = below that, where a call was filed
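Tetracycline-induced HEK293 T-REx cells expressing D2 force-coupled to calcium signalling were dye-loaded, exposed to compound for 180 s, then challenged with an EC80 of dopamine; calcium flux was followed kinetically for a further 180 s.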
Each line names hits and unclear results; the compound was inactive in the other large screens. Sampled rows, rich in hits. Any-hit rate of the full collection: about 2.4%.

CCN1/C(=C/C=C/C2=[N+](CC)c3ccccc3C2(C)C)C(C)(C)c2ccccc21	none (no result: D2 PAM-1, D2 ag-2, D2 antagonist)
CCN(CC)c1ccc(CN2CC=C(c3ccc(F)cc3)CC2)cc1	D2 antagonist 41
Cc1nc2ccccc2c(=O)n1-c1ccccn1	D2 antagonist 35
Cc1cccc(-c2nn3c(=O)cc(CN4CCN(C(=O)COc5ccc(Cl)cc5)CC4)nc3s2)c1	none (no result: D2 ag-1, D2 PAM-2, D2 antagonist)
CCOc1ccc(CN(CCc2ccc3c(c2)OCO3)Cc2ccc(CC)cc2)cc1	none (no result: D2 ag-1, D2 PAM-2, D2 antagonist)
Cc1cccc(NC(=O)Cn2cc(C(=O)c3ccccc3)c3ccccc32)c1	none (no result: D2 ag-1, D2 PAM-2, D2 antagonist)
COc1ccc(-c2nc(CN3C(=O)CN=C(c4ccccc4)c4ccccc43)c(C)o2)cc1OC	none (no result: D2 ag-1, D2 PAM-2, D2 antagonist)
Cc1ccc2c(c1)C1CN(C)CCC1N2S(=O)(=O)c1ccccc1 (stereo not drawn)	D2 antagonist 44
Cc1ccc(Cn2cccc(C(=O)Nc3ccc4c(c3)OCO4)c2=O)cc1	none (no result: D2 ag-1, D2 PAM-2, D2 antagonist)
CC(C)(C)c1ccc(C(=O)C2CCCN(C3CCC3)C2)cc1 (stereo not drawn)	D2 antagonist 37
CC(C)[C@H]1C(=O)N2CCC[C@H]2[C@]2(O)O[C@](NC(=O)[C@@H]3C=C4c5cccc6[nH]cc(c56)C[C@H]4N(C)C3)(C(C)C)C(=O)N12	D2 ag-1 80, D2 ag-2 84, D2 PAM-2 66, D2 antagonist 88
Cc1ccsc1C(=O)C1CCCN(Cc2cccc(-n3cccn3)c2)C1 (stereo not drawn)	none
COc1ccc(F)cc1C(=O)C1CCCN(Cc2ccc(O)cc2)C1 (stereo not drawn)	D2 antagonist 72
CN(C)P1(N(C)C)=Nc2c(c(N)nn2C)C(c2ccccc2)=N1	D2 antagonist 31
CCNC(=O)NC(=O)C(C)OC(=O)c1c(C)nn(Cc2ccccc2)c1Cl (stereo not drawn)	D2 antagonist 40
C/C(=N\Nc1ccccc1)c1c(O)n(Cc2ccccc2)c(=O)[nH]c1=O	D2 PAM-2 57
CCN(CC)C(=O)c1ccc(NC(=O)CCn2nc(-c3ccc(Cl)cc3)c3ccccc3c2=O)cc1	none (no result: D2 ag-1, D2 PAM-2, D2 antagonist)
CCN1/C(=C\C=C\C2=[N+](CC)c3ccccc3C2(C)C)C(C)(C)c2ccccc21	D2 ag-2 50
COC(COC(N)=O)C1=C(N2CC2)C(=O)C(C)=C(N2CC2)C1=O (stereo not drawn)	D2 ag-1 inconclusive, D2 PAM-2 72 (no result: D2 PAM-1, D2 ag-2, D2 antagonist)
COc1cccc(CNCCc2c[nH]c3ccccc23)c1OC	D2 antagonist 52
COc1cc(/C=C/c2nc3ccccc3c(=O)n2-c2ccc(Br)c(C)c2)ccc1O	none (no result: D2 ag-1, D2 PAM-1, D2 PAM-2, D2 antagonist)
CCOC(=O)C1CCCN(c2ccc([N+](=O)[O-])c3nonc23)C1 (stereo not drawn)	D2 ag-2 135, D2 antagonist 52
Cc1ccc(-n2c(/C=C/c3ccc(Br)s3)nc3ccccc3c2=O)cc1	none (no result: D2 ag-1, D2 PAM-2, D2 antagonist)
C[C@@H]1CC[C@H]2[C@@H](C)C(=O)O[C@@H]3O[C@@]4(C)CC[C@@H]1[C@]32OO4	D2 ag-1 inconclusive, D2 PAM-2 64
COc1ccc2c(c1)CC1(CN2C)C(=O)NC(=O)N(CCc2ccccc2)C1=O (stereo not drawn)	none
C[N+](C)(C)CCOC(=O)CBr	none
CN1/C(=C\C=C\C2=[N+](C)c3ccc4ccccc4c3C2(C)C)C(C)(C)c2ccccc21	D2 antagonist 39 (no result: D2 ag-1, D2 PAM-2)
CCCCC1(CN2CCCC2=O)C(=O)NC(=O)NC1=O	D2 antagonist 45
Cc1cc(OCC(=O)N2CCN(CCc3ccncc3)CC2)ccc1Cl	none (no result: D2 ag-1, D2 PAM-2, D2 antagonist)
COc1cc(OC)c(OC)cc1CN1CCN(C(=O)COc2ccc3ccccc3c2)CC1	none
COC(=O)CC1=C(C(=O)OC)C2(C(=O)Nc3c(C)cccc32)C(C#N)=C(N)O1 (stereo not drawn)	D2 PAM-2 70
COc1cc(CN2CC=C(c3ccc(F)cc3)CC2)cc(OC)c1	D2 antagonist 81
CC(C)(C)NC(=O)C1CC2CCCCC2CN1 (stereo not drawn)	D2 antagonist 64
COc1ccc(OCC(=O)N2CCN(Cc3ccc4c(c3)OCO4)CC2)cc1	none
CCn1cc(C=C2C(=O)NC(=O)NC2=O)c2ccccc21	D2 antagonist 38
CN1CCN(c2ccc(N)cc2Cl)CC1	D2 antagonist 46
NS(=O)(=O)OC(CCc1ccccc1)C(Cl)(Cl)Cl (stereo not drawn)	D2 antagonist 38
CCOC(=O)C1CCCCC12C(C#N)=C(N)Oc1n[nH]c(C)c12 (stereo not drawn)	D2 antagonist 30
COC(=O)C1=C(c2c(C)noc2C)C[C@@H]2CC[C@H]1N2C(=O)NCCO	none
CC(=O)NC1=C(N2CC2C)C(=O)C(NC(C)=O)=C(N2CC2C)C1=O (stereo not drawn)	D2 PAM-2 95 (no result: D2 PAM-1, D2 ag-2, D2 antagonist)
CCc1ccc(-c2nn(Cc3ccccc3)cc2C=O)cc1	D2 antagonist 35
Cc1cccc(CS(=O)(=O)Cc2ccc(C(=O)N3CCC4(CC3)OCCO4)o2)c1	D2 antagonist 40
CC(=O)N1CN2CN(C1)CN(C(C)=O)C2	D2 PAM-1 34
CNCCc1ccc(O)c(O)c1	D2 ag-1 76, D2 PAM-2 66 (no result: D2 PAM-1, D2 ag-2, D2 antagonist)
COc1ccc(CN2CCCC(C(=O)c3sccc3C)C2)cc1O (stereo not drawn)	D2 antagonist 41
CCCCn1c(N)c(C(=O)OCCOC)c2nc3ccccc3nc21	none (no result: D2 PAM-1, D2 ag-2, D2 antagonist)
Cc1cccc(-c2nc(CN3C(=O)CN=C(c4ccccc4)c4ccccc43)c(C)o2)c1	none (no result: D2 ag-1, D2 PAM-2, D2 antagonist)
O=C(Nc1ccc(Br)cc1C(=O)c1ccccc1Cl)c1ccc(Br)cc1	none (no result: D2 ag-1, D2 PAM-2, D2 antagonist)
CCC(C)N1C(=O)NC(=O)C2(Cc3c(ccc4ccccc34)N(C)C2)C1=O (stereo not drawn)	D2 PAM-2 77
CN1/C(=C\C=Nc2ccccc2)C(C)(C)c2ccccc21	none
Fc1ccc2c(c1)nnn2C1CCN(Cc2ccccc2)CC1	D2 antagonist 82
CN1CSC(=S)N(C)C1	D2 antagonist 42
C[C@H]1OC[C@@H](C[N+](C)(C)C)O1	D2 ag-2 40
O=C1NC(=O)[C@]2(Cc3ccccc3N3CCN(c4ccccc4)CC32)C(=O)N1Cc1ccccc1 (stereo partly drawn)	D2 ag-1 inconclusive, D2 ag-2 35, D2 antagonist 40
Cc1ccc(N2C(=O)NC(=O)/C(=C\C=C\c3ccco3)C2=O)cc1	none (no result: D2 ag-2, D2 antagonist)
Cc1cccc(CN2C(=O)CN=C(c3ccccc3)c3cc(Cl)ccc32)c1	none (no result: D2 ag-1, D2 PAM-2, D2 antagonist)
COc1ccc(OC)c(NC(=O)Cn2cc(C(=O)c3ccccc3F)c3ccccc32)c1	none (no result: D2 ag-1, D2 PAM-2, D2 antagonist)
CN1C[C@H](CO)C=C2c3cccc4[nH]cc(c34)C[C@H]21	D2 ag-1 69
O=[N+]([O-])c1cccc(CN2CCN(Cc3ccc(Cl)cc3)CC2)c1	D2 antagonist 50
COc1ccc(C(=O)C2CCCN(C3CSCCSC3)C2)c(OC)c1 (stereo not drawn)	D2 antagonist 57
CC(=O)OCC[N+](C)(C)C	D2 ag-2 45
O=C(Nc1ccc2c(c1)OCO2)c1cccn(Cc2ccccc2)c1=O	none (no result: D2 ag-1, D2 ag-2, D2 PAM-2, D2 antagonist)

Screening results: PubChem, National Center for Advancing Translational Sciences (NCATS)
